Measured values taken from the supplement of paper PMC11732987, “Enantioselective OTUD7B fragment discovery through chemoproteomics screening and high-throughput optimisation” (Communications Chemistry, 2025).

Key:
Test in all cases: log2 ratio of Biotin-Ahx-Ub-VS probe labelling (fragment/DMSO); higher = less target engagement (more negative = stronger competition), active = hit call of the paper (q ≤ 0.05, log2 ratio ≤ -1)
Settings in all cases: compound concentration: 200 uM; treatment time: 3 h
USP19 = target: T1, USP19 (UniProt O94966)
T1 sequence (whole entry): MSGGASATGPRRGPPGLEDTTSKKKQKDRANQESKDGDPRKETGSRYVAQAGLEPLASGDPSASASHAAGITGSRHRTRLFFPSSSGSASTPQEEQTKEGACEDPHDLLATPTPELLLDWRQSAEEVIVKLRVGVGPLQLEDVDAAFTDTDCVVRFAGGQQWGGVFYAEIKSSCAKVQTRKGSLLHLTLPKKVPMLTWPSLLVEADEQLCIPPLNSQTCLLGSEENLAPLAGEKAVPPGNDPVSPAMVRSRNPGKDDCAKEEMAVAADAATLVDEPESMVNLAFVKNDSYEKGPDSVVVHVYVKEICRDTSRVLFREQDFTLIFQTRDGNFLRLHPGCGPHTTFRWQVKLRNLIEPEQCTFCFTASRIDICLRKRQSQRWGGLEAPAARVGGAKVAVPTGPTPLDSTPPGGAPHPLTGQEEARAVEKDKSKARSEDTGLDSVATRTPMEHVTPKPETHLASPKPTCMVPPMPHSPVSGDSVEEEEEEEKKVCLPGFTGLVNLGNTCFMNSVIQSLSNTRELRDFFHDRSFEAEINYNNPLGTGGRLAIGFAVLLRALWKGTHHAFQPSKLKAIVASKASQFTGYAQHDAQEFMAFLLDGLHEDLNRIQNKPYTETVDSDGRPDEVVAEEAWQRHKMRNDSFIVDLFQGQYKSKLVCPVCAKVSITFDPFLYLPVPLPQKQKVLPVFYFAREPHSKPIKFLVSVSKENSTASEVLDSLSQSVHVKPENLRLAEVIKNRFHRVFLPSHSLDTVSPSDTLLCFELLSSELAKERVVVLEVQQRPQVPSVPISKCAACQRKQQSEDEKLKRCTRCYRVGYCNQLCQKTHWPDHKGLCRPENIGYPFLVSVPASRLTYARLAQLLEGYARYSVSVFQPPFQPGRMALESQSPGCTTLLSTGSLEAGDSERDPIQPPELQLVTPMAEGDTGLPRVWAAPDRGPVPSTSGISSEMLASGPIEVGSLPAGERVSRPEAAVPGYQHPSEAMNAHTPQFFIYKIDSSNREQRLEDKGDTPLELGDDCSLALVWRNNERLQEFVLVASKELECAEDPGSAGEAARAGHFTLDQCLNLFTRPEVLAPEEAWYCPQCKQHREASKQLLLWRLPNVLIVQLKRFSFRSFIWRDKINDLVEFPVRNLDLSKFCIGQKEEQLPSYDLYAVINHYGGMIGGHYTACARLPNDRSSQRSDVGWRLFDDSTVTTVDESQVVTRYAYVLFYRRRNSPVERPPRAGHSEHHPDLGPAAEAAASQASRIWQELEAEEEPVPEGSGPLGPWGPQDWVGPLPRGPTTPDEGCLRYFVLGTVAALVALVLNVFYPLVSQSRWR
How it was run: (§1)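 The table lists average log2 ratios of fragment over vehicle, from an unpaired t-test on global-median-normalised Spectronaut label-free quantities. Proteins with ≥2 unique peptides were used. Samples were HEK293T lysate (495 µg) treated in triplicate with fragment at 200 µM or vehicle for 3 h, then with Biotin-Ahx-Ub-VS (0.5 µM final) for 1 h, with labelled DUBs NeutrAvidin-enriched and run by diaPASEF LC-MS/MS.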

USP22 = target: T2, USP22 (UniProt Q9UPT9)
T2 sequence (whole entry): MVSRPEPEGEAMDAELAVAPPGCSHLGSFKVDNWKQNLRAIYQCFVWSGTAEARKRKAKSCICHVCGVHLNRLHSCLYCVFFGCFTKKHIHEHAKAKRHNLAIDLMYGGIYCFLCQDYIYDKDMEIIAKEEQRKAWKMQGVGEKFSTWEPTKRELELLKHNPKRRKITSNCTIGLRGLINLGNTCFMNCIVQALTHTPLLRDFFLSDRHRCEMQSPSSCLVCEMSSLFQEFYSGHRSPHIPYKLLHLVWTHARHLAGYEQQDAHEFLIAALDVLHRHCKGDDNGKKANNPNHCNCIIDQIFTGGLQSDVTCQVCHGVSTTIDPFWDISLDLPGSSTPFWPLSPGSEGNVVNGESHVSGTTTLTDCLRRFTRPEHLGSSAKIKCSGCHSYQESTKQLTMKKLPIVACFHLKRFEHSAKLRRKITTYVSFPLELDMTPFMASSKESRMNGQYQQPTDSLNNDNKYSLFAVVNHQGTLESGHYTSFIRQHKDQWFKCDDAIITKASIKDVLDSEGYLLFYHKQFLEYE
How it was run: as §1

USP24 = USP24 (UniProt Q9UPU5)
USP24, sequence (Q9UPU5 whole entry): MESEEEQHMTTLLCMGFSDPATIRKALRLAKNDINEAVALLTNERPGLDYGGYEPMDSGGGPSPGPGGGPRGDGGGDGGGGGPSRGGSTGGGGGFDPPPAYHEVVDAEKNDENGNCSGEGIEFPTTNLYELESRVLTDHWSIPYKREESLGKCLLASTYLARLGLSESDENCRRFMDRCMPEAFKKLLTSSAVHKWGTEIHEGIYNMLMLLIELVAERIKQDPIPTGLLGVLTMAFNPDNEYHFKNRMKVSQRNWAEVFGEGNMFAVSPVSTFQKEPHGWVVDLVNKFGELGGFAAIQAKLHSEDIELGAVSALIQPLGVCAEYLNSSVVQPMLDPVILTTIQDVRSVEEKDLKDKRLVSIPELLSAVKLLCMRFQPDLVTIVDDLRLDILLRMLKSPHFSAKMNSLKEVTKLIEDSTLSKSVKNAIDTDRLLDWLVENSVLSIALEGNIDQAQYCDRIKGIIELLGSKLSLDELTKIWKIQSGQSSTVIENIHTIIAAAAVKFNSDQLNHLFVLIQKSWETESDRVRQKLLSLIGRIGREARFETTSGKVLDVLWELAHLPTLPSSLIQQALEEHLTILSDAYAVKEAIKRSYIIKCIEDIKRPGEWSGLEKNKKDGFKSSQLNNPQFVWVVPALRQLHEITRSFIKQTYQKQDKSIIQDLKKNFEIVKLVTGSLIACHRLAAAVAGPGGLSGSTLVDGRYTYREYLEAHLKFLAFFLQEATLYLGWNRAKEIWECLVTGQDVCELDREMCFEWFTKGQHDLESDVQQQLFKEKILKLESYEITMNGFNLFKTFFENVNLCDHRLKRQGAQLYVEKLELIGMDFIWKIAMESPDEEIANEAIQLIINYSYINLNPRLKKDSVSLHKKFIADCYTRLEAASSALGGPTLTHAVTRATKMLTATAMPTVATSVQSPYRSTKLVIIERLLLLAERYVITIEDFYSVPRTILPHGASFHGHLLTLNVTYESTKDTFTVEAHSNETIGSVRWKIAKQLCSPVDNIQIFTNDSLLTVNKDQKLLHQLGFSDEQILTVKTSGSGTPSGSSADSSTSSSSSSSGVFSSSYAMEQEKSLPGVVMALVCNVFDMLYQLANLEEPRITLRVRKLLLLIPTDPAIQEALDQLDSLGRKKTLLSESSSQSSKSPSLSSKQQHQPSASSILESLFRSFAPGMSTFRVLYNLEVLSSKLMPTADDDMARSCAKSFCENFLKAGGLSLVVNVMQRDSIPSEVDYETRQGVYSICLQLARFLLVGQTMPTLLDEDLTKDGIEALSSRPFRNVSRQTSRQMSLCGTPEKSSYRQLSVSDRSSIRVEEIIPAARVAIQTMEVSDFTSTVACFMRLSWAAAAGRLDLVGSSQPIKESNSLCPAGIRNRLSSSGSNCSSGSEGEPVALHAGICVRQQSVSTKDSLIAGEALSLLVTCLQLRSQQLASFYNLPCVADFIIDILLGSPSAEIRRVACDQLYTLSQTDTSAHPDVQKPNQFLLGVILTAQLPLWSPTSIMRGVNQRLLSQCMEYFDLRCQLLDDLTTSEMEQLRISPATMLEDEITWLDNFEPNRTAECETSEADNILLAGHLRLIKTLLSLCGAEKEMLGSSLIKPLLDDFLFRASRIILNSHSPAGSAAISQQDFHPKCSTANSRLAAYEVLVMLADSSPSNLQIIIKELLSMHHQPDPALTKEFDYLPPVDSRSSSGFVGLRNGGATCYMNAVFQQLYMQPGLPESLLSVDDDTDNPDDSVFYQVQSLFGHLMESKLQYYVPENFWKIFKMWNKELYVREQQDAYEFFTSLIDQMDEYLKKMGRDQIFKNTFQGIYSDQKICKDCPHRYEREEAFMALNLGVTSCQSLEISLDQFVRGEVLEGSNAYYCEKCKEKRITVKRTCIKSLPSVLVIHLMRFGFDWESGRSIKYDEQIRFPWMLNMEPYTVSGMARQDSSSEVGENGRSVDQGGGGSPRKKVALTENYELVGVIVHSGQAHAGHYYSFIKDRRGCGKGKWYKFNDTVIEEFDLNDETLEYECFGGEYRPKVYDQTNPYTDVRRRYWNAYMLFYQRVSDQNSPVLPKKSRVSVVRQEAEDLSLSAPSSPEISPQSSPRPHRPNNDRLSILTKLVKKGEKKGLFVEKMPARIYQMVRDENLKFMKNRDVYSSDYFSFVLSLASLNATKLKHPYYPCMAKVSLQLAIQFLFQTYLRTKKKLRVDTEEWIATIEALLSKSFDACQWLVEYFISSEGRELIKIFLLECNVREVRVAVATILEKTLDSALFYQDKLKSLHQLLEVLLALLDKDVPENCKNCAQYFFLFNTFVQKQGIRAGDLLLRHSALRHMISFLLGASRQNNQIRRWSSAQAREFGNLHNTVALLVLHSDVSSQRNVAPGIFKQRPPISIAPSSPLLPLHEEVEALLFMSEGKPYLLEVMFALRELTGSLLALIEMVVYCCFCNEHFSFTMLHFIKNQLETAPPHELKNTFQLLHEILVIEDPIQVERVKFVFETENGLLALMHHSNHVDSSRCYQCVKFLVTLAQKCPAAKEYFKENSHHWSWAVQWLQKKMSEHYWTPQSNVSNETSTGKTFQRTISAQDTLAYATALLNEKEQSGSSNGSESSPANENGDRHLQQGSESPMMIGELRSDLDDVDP
How it was run: as §1

USP25 = target: T3, USP25 (UniProt Q9UHP3)
T3 sequence (whole entry): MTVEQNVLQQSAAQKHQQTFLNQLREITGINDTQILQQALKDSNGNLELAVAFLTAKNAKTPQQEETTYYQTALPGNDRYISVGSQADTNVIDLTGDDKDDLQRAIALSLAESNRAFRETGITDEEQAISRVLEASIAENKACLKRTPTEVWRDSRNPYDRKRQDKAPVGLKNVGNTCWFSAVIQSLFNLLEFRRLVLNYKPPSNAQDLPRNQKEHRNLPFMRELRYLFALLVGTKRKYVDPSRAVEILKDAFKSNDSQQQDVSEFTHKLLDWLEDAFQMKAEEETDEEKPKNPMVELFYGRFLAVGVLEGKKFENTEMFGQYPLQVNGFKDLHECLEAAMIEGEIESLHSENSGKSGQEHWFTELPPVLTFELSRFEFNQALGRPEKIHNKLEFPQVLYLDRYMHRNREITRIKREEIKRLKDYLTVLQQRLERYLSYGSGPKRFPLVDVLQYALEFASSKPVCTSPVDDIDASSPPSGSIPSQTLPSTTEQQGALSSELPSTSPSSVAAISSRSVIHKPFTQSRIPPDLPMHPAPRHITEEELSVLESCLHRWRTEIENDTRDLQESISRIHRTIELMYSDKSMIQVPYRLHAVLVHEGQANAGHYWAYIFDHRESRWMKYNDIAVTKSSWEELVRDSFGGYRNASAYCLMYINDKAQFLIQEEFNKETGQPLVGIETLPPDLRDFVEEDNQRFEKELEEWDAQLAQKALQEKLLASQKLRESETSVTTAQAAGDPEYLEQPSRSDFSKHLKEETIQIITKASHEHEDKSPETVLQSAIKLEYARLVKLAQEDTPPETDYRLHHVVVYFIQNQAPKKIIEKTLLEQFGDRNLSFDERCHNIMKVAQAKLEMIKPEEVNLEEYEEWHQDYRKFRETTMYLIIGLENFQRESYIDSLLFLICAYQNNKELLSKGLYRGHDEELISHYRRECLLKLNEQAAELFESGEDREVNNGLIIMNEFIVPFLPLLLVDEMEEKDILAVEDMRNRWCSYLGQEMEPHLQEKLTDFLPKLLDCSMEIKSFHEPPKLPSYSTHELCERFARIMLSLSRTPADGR
How it was run: as §1

USP28 = target: T4, USP28 (UniProt Q96RU2)
T4 sequence (whole entry): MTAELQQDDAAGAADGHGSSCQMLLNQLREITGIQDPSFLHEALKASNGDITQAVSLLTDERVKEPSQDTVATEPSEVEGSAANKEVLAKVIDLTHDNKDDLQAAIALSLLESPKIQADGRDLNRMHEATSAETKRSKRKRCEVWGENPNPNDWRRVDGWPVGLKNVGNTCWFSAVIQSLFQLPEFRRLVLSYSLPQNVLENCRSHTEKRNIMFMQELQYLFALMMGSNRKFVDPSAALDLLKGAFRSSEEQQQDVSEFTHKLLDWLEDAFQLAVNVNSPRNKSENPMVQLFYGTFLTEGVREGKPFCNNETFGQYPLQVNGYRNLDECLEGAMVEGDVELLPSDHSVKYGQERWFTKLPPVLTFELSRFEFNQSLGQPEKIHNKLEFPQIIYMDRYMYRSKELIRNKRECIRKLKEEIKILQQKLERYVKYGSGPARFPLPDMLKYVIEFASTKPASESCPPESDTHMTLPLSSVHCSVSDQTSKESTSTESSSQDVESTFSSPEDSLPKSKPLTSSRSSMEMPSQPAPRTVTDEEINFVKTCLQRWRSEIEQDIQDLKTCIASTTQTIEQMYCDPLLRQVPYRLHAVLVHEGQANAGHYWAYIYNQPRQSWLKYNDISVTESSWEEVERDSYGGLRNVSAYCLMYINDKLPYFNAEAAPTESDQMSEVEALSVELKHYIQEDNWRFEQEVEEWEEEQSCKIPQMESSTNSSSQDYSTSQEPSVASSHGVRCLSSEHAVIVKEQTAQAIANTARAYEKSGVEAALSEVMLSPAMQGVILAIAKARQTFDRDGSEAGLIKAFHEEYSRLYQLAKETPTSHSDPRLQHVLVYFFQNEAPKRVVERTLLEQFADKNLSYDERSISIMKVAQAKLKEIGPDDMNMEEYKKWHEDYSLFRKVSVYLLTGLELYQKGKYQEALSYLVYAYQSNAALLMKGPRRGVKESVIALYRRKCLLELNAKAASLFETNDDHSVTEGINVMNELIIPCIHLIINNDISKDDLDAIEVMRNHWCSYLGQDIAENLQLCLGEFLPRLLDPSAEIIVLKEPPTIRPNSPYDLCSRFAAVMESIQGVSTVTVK
How it was run: as §1

Measured: log2 ratio of Biotin-Ahx-Ub-VS probe labelling

O=C(O)C1Cc2ccccc2CN1C(=O)CCl (stereo not given)
inactive: USP19 -0.32 | USP22 0.112 | USP24 -0.348 | USP25 -0.37 | USP28 -0.576
